{"source": "the supplement of paper PMC8728848", "experiment_in_all_cases": "glycan array binding signal (z-score within array); higher = stronger binding", "settings_in_all_cases": "glycan notation: IUPAC condensed, linker removed", "key": {"[1]": {"molecular_target": "Gal(b1-4)GlcNAc(b1-3)[GlcNAc(b1-6)]Gal(b1-4)GlcNAc", "method_in_brief": "(§1)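 Glycan array binding is given as a within-array Z-score, which can be read as non-binding when negative. The arrays, 3228 of them, came from the Consortium for Functional Glycomics database and were retained only where the protein sequence was available. Z-scores were averaged across arrays of the same protein sequence at different concentrations or buffers and across linkers.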"}, "Gal6S(b1-4)Glc6S": {"molecular_target": "Gal6S(b1-4)Glc6S", "method_in_brief": "as §1"}, "Glc(a1-6)Glc(a1-6)Glc": {"molecular_target": "Glc(a1-6)Glc(a1-6)Glc", "method_in_brief": "as §1"}, "[2]": {"molecular_target": "GlcNAc(a1-4)Gal(b1-4)GlcNAc(b1-3)Gal(b1-4)GlcNAc", "method_in_brief": "as §1"}, "[3]": {"molecular_target": "GlcNAc(b1-2)Man(a1-3)[GlcNAc(b1-4)][GlcNAc(b1-2)Man(a1-6)]Man(b1-4)GlcNAc(b1-4)GlcNAc", "method_in_brief": "as §1"}, "[4]": {"molecular_target": "GlcNAc(b1-3)Gal(b1-4)GlcNAc(b1-3)Gal(b1-4)GlcNAc(b1-2)[GlcNAc(b1-3)Gal(b1-4)GlcNAc(b1-3)Gal(b1-4)GlcNAc(b1-6)]Man(a1-6)[GlcNAc(b1-3)Gal(b1-4)GlcNAc(b1-3)Gal(b1-4)GlcNAc(b1-2)Man(a1-3)]Man(b1-4)GlcNAc(b1-4)[Fuc(a1-6)]GlcNAc", "method_in_brief": "as §1"}, "[5]": {"molecular_target": "GlcNAc(b1-3)Gal(b1-4)GlcNAc(b1-3)Gal(b1-4)GlcNAc(b1-3)Gal(b1-4)GlcNAc(b1-3)Gal(b1-4)GlcNAc(b1-2)Man(a1-3)[GlcNAc(b1-3)Gal(b1-4)GlcNAc(b1-3)Gal(b1-4)GlcNAc(b1-3)Gal(b1-4)GlcNAc(b1-3)Gal(b1-4)GlcNAc(b1-2)Man(a1-6)]Man(b1-4)GlcNAc(b1-4)[Fuc(a1-6)]GlcNAc", "method_in_brief": "as §1"}, "[6]": {"molecular_target": "GlcNAc(b1-3)Gal(b1-4)GlcNAc(b1-3)Gal(b1-4)GlcNAc(b1-3)Gal(b1-4)GlcNAc(b1-3)Gal(b1-4)GlcNAc(b1-2)[GlcNAc(b1-3)Gal(b1-4)GlcNAc(b1-3)Gal(b1-4)GlcNAc(b1-3)Gal(b1-4)GlcNAc(b1-3)Gal(b1-4)GlcNAc(b1-6)]Man(a1-6)[GlcNAc(b1-3)Gal(b1-4)GlcNAc(b1-3)Gal(b1-4)GlcNAc(b1-3)Gal(b1-4)GlcNAc(b1-3)Gal(b1-4)GlcNAc(b1-2)Man(a1-3)]Man(b1-4)GlcNAc(b1-4)[Fuc(a1-6)]GlcNAc", "method_in_brief": "as §1"}, "Kdn(a2-3)Gal(b1-4)GlcNAc": {"molecular_target": "Kdn(a2-3)Gal(b1-4)GlcNAc", "method_in_brief": "as §1"}, "Neu5Ac(a2-3)Gal": {"molecular_target": "Neu5Ac(a2-3)Gal", "method_in_brief": "as §1"}, "[7]": {"molecular_target": "Neu5Ac(a2-3)Gal(b1-3)GlcNAc(b1-2)Man", "method_in_brief": "as §1"}, "[8]": {"molecular_target": "Neu5Ac(a2-3)Gal(b1-3)[Fuc(a1-4)]GlcNAc(b1-3)Gal(b1-4)[Fuc(a1-3)]GlcNAc", "method_in_brief": "as §1"}, "[9]": {"molecular_target": "Neu5Ac(a2-3)Gal(b1-3)[Neu5Ac(a2-6)]GalNAc", "method_in_brief": "as §1"}, "[10]": {"molecular_target": "Neu5Ac(a2-3)Gal(b1-4)GlcNAc(b1-3)Gal(b1-4)GlcNAc(b1-3)Gal(b1-4)GlcNAc(b1-2)Man(a1-3)[Neu5Ac(a2-3)Gal(b1-4)GlcNAc(b1-3)Gal(b1-4)GlcNAc(b1-3)Gal(b1-4)GlcNAc(b1-2)Man(a1-6)]GalNAc", "method_in_brief": "as §1"}, "[11]": {"molecular_target": "Neu5Ac(a2-3)Gal(b1-4)GlcNAc(b1-3)Gal(b1-4)[Fuc(a1-3)]GlcNAc", "method_in_brief": "as §1"}, "[12]": {"molecular_target": "Neu5Ac(a2-3)Gal(b1-4)GlcNAc(b1-6)[Neu5Ac(a2-3)Gal(b1-3)]GalNAc", "method_in_brief": "as §1"}, "[13]": {"molecular_target": "Neu5Ac(a2-3)Gal(b1-4)[Fuc(a1-3)]GlcNAc(b1-3)GalNAc", "method_in_brief": "as §1"}, "[14]": {"molecular_target": "Neu5Ac(a2-3)Gal(b1-4)[Fuc(a1-3)]GlcNAc(b1-6)[Gal(b1-3)]GalNAc", "method_in_brief": "as §1"}, "[15]": {"molecular_target": "Neu5Ac(a2-3)[GalNAc(b1-4)]Gal(b1-4)Glc", "method_in_brief": "as §1"}, "[16]": {"molecular_target": "Neu5Ac(a2-6)Gal(b1-4)GlcNAc(b1-2)Man(a1-3)[Neu5Ac(a2-6)Gal(b1-4)GlcNAc(b1-2)Man(a1-6)]Man(b1-4)GlcNAc(b1-4)[Fuc(a1-6)]GlcNAc", "method_in_brief": "as §1"}, "[17]": {"molecular_target": "Neu5Ac(a2-6)Gal(b1-4)GlcNAc(b1-3)Gal(b1-4)GlcNAc(b1-3)Gal(b1-4)GlcNAc(b1-2)Man(a1-3)[Neu5Ac(a2-6)Gal(b1-4)GlcNAc(b1-3)Gal(b1-4)GlcNAc(b1-3)Gal(b1-4)GlcNAc(b1-2)Man(a1-6)]GalNAc", "method_in_brief": "as §1"}, "[18]": {"molecular_target": "Neu5Ac(a2-6)Gal(b1-4)GlcNAc(b1-3)Gal(b1-4)GlcNAc(b1-3)[Neu5Ac(a2-6)Gal(b1-4)GlcNAc(b1-3)Gal(b1-4)GlcNAc(b1-6)]GalNAc", "method_in_brief": "as §1"}, "[19]": {"molecular_target": "Neu5Ac(a2-8)Neu5Gc(a2-3)Gal(b1-4)GlcNAc", "method_in_brief": "as §1"}, "[20]": {"molecular_target": "Neu5Gc(a2-3)Gal(b1-4)[Fuc(a1-3)]GlcNAc", "method_in_brief": "as §1"}}, "note": "Only a selection was taken, and the strongest signals are over-represented in it overall."}
{"binder": "PX9961T-pdi-555-33-555 (Parabacteroides distasonis) (protein) FDEETAFQSPTLVYVNTVASLYNNMFKIMGNDRHVYDLNTFSSDEAMLPCRIGDWEDGGLWQNIFLHRWGTMNDLTKNSWDFLYEQIGKCNQSVDKLQAFAEEQPDVEYFKVYLEEVRAVRAFFYYELLDLFARVPLVTSSTTPMSEVKQSERSVVFNFVRSELEEALPYLSDNRSNQKGEYYGRITKPVAYMILAKLALNAEVYADDNWTDGNRPAGKNIKFTVDGKEMNAWEATIAYVDKLEALGYKLQGNFSENFAVANETSVENIFTVPMDPVAYPDAKDYNLVRTRHYDHATAYGQSGWNGSCATVKAMNVFKFGTADEDPRCKLTYFTGEVTGPDGKTIYTEWDGQKVPLKYEPNAPKVYMDASDGLLVKTAGARMAKYEFDQNAQDGGNLHGNDCVIFRFADALLMKAEAKIRLGQNGDDEVNQVRNRVGAKPLQNVTLDTLLDERMLELAWEGVRRQDLIRFGKFTEATVDRYVGVKHFASSLDYQEDKTGYTTVFSIYADILSLNPNLTQNPGY", "values": [{"measurement": "glycan array binding signal (z-score)", "setting": "[1]", "result": -0.222}, {"measurement": "glycan array binding signal (z-score)", "setting": "Gal6S(b1-4)Glc6S", "result": -0.372}, {"measurement": "glycan array binding signal (z-score)", "setting": "Glc(a1-6)Glc(a1-6)Glc", "result": 0.357}, {"measurement": "glycan array binding signal (z-score)", "setting": "[2]", "result": -0.402}, {"measurement": "glycan array binding signal (z-score)", "setting": "[3]", "result": -0.416}, {"measurement": "glycan array binding signal (z-score)", "setting": "[4]", "result": -0.298}, {"measurement": "glycan array binding signal (z-score)", "setting": "[5]", "result": 0.229}, {"measurement": "glycan array binding signal (z-score)", "setting": "[6]", "result": -0.523}, {"measurement": "glycan array binding signal (z-score)", "setting": "Kdn(a2-3)Gal(b1-4)GlcNAc", "result": -0.683}, {"measurement": "glycan array binding signal (z-score)", "setting": "Neu5Ac(a2-3)Gal", "result": -0.213}, {"measurement": "glycan array binding signal (z-score)", "setting": "[7]", "result": -0.451}, {"measurement": "glycan array binding signal (z-score)", "setting": "[8]", "result": -0.031}, {"measurement": "glycan array binding signal (z-score)", "setting": "[9]", "result": -0.194}, {"measurement": "glycan array binding signal (z-score)", "setting": "[10]", "result": 1.63}, {"measurement": "glycan array binding signal (z-score)", "setting": "[11]", "result": -0.528}, {"measurement": "glycan array binding signal (z-score)", "setting": "[12]", "result": 1.08}, {"measurement": "glycan array binding signal (z-score)", "setting": "[13]", "result": 1.68}, {"measurement": "glycan array binding signal (z-score)", "setting": "[14]", "result": -0.177}, {"measurement": "glycan array binding signal (z-score)", "setting": "[15]", "result": 1.56}, {"measurement": "glycan array binding signal (z-score)", "setting": "[16]", "result": -0.612}, {"measurement": "glycan array binding signal (z-score)", "setting": "[17]", "result": 0.737}, {"measurement": "glycan array binding signal (z-score)", "setting": "[18]", "result": 1.82}, {"measurement": "glycan array binding signal (z-score)", "setting": "[19]", "result": 20.7}, {"measurement": "glycan array binding signal (z-score)", "setting": "[20]", "result": 0.358}]}
